NS3h inh CB: blocks HCV NS3 helicase binding to DNA. NS3h Cy5-dT15 DNA binding, fluorescence polarization. inhibition, % at 100 µM. 16,000 compounds, 1.6% hits;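 active = inhibition above the average over every tested compound plus 3 SD, cut at about 40% in these data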
Cy5 interf NS3h: enhances or quenches Cy5 fluorescence in NS3h assay; Cy5-dT15 DNA with NS3h, fluorescence interference; actives lie on both sides; signal over control mean, under 1 quenches; fluorescence interference ratio at 100 µM; 16,000 compounds, 6% hits; AID 720488;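 active = compound fluorescence over control fluorescence at most 0.8, a quencher, or at least a set upper limit, an enhancer; inactive = ratio between 0.8 and the set upper limit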
Large screens that a line does not name were inactive. Sampled rows, rich in hits. Any-hit rate of the full collection: about 6.9%.

O=[N+]([O-])c1ccc(N2CCN(CCO)CC2)cc1NCCc1ccccc1	none
CCOc1ccc(N(CC(=O)Nc2cccc3ccccc23)S(C)(=O)=O)cc1	none
CC1=NN(C(=O)c2ccc(Cl)cc2)C(O)(c2cccnc2)C1 (stereo not drawn)	none
C=CCN1C(=O)/C(=C\c2ccc(OC)cc2)SC1=Nc1ccccc1	Cy5 interf NS3h 0.79
CCOc1ccc(/C=C2\C(=O)NC(=O)N(c3ccc(C)cc3)C2=O)cc1Cl	NS3h inh CB 41
O=C(/C=C/c1ccco1)NC(=S)N(Cc1ccccc1)c1ccccc1	none
COc1cc(C(=O)Nc2c(C)cccc2C(C)C)c(Br)c(OC)c1OC	Cy5 interf NS3h 1.2
COc1cccc(NC(=O)COc2ccc(C)cc2C)c1	Cy5 interf NS3h 0.78
CC(C)c1ccc(NC(=O)C(=O)NCC2CCNCC2)cc1	none
CCOc1cc(/C=C2/SC(=S)N(C)C2=O)ccc1OCc1ccccc1Cl	Cy5 interf NS3h 1.2
Cc1ccc(-c2[nH]n3c(=O)c4c(nc3c2C)CCS4)cc1	none
O=C(/C=C/c1ccccc1)NC(=S)Nc1ccc(Br)cc1	none
CCOc1cccc(C(=O)Nc2ccccc2C(=O)O)c1	none
O=C(NCC1CCCO1)c1nc2nc(-c3ccccc3)cc(C(F)(F)F)n2n1 (stereo not drawn)	none
CS(=O)(=O)c1ccc2nc(NC(=O)c3ccc(Cl)c(Cl)c3)sc2c1	Cy5 interf NS3h 0.71
O=C(c1cc(F)c(F)cc1Cl)N1CCN(c2ccc([N+](=O)[O-])c3ncccc23)CC1	none
COc1ccc(Cl)cc1NC(=O)c1cnn2c1NC(c1cccs1)CC2C(F)(F)F (stereo not drawn)	none
Cc1ccnc(Nc2nc(-c3cccnc3)cs2)c1	none
O=C(O)c1ccc(Oc2ccc(NC(=O)c3cccc(F)c3)cc2)cc1	none
COc1c(Cl)ccc(Cl)c1C(=O)Nc1c(C)cccc1C(C)C	none
COc1ccc(C(=O)CSc2nnc(Sc3nc4ccccc4[nH]3)o2)cc1	Cy5 interf NS3h 0.54
O=C(Nc1cccc(C(F)(F)F)c1)c1nn2c(c1Br)NC(c1cccs1)CC2C(F)(F)F (stereo not drawn)	none
O=C(c1nn2c(c1Br)NC(c1cccs1)CC2C(F)(F)F)N1CCCc2ccccc21 (stereo not drawn)	Cy5 interf NS3h 0.7
COc1ccc(C(NC(=O)Cc2ccccc2)c2ccc3cccnc3c2O)cc1 (stereo not drawn)	none
Cc1ccc(C2CC(C(F)(F)F)n3nc(C(=O)N4CCN(c5ccc(F)cc5)CC4)c(Cl)c3N2)cc1 (stereo not drawn)	Cy5 interf NS3h 0.49
Cc1cc(Nc2ccc(C)c(Cl)c2)n2ncnc2n1	Cy5 interf NS3h 0.74
COc1ccc(C(=O)N/C(=C\c2ccc(-c3cccc([N+](=O)[O-])c3)o2)C(=O)NCCCN2CCOCC2)cc1	Cy5 interf NS3h 0.77
Cc1ccc(-c2nc3ccccn3c2NC(=O)c2ccccc2)cc1	Cy5 interf NS3h 0.776
O=C(COc1ccccc1Cl)Nc1cccc(NC(=O)c2cccc(Cl)c2)c1	none
CC(=O)C1=C(c2ccccc2)S/C(=C2/C(=S)C(C)(C)Nc3ccccc32)S1	none
NC(=O)c1[nH]cnc1C(=O)c1ccccc1	none
O=C(/C=C1/Nc2ccccc2NC1=O)Nc1cccc(C(F)(F)F)c1	none
NS(=O)(=O)c1ccc(NC(=O)c2ccccc2C(=O)O)cc1	none
COc1cc(/C=C2/SC(=S)NC2=O)ccc1OCc1ccc(I)cc1	none
CCOc1ccc(NC(=O)CSc2nc3ccccc3[nH]2)cc1	none
Cc1ccc2cc(C3=C/C(=C/c4ccc([N+](=O)[O-])o4)C(=O)O3)ccc2c1	Cy5 interf NS3h 0.77
COc1ccc(NC(=O)CSc2nc3ccccc3[nH]2)c(OC)c1	Cy5 interf NS3h 0.71
COc1ccc(NC(=O)CSc2nc3ccccc3s2)c(OC)c1	Cy5 interf NS3h 0.63
CC(C)(C)NC(=O)c1nn2c(c1Br)NC(c1cccs1)CC2C(F)(F)F (stereo not drawn)	none
CCc1ccc(NC2=C(Cl)C(=O)N(c3ccc(C)cc3)C2=O)cc1	none
COc1ccc(C2Nc3ccccc3C(=O)N2c2ccc(Cl)cc2)cc1OC (stereo not drawn)	none
O=C(NCCc1ccccc1)c1nn2c(c1Br)NC(c1cccs1)CC2C(F)(F)F (stereo not drawn)	Cy5 interf NS3h 0.54
CS(=O)(=O)N(CC(=O)N1CCOCC1)c1ccc(Br)cc1	none
COCCCNC(=O)Cc1ccccc1[N+](=O)[O-]	none
Cc1ccccc1N(CC(=O)NCc1ccncc1)S(=O)(=O)c1ccccc1	none
COc1ccc(OC)c(N(CC(=O)NCCc2ccccc2)S(C)(=O)=O)c1	none
Cc1ccc(N2C(=O)CC(N3CCOCC3)C2=O)cc1 (stereo not drawn)	none
CC1=NN(c2ccc(C)c(Cl)c2)C(=O)C1	Cy5 interf NS3h 0.72
O=[N+]([O-])c1ccc(Cl)cc1NCCOc1ccc(F)cc1	Cy5 interf NS3h 0.69
CCOC(=O)C1=C(O)/C(=C/c2ccc(Cl)cc2)SC1=Nc1ccc(C)cc1	none
CCCOc1cccc(C(=O)Nc2ccc(F)c([N+](=O)[O-])c2)c1	none
Cc1ccc(C2=C/C(=C/c3ccc(-c4ccc([N+](=O)[O-])cc4)o3)C(=O)O2)cc1	none
Cc1ccc(C(=O)Oc2cccc(C3C4=C(CC(C)(C)CC4=O)NC4=C3C(=O)c3ccccc34)c2)cc1 (stereo not drawn)	none
O=C1CN(C(=O)OCc2ccccc2)C(c2ccccc2)c2cc(Br)ccc2N1 (stereo not drawn)	none
COc1ccc(/C(N)=N\OC(=O)c2cccc(F)c2)cc1	none
N#C/C(=C\c1cn(CC(=O)Nc2ccccc2)c2ccccc12)c1nc2ccccc2[nH]1	none
N#CC1=C(N)C(C#N)(C#N)C(c2ccc(Cl)cc2Cl)C2CCCC=C12 (stereo not drawn)	Cy5 interf NS3h 1.2
COc1ccccc1NC(=O)CSc1nsc(SCC(=O)Nc2ccccc2OC)n1	none
CCOc1cc(C(=S)N2CCOCC2)ccc1OS(=O)(=O)c1ccc(C)cc1	none
COc1ccc(S(=O)(=O)N(CCc2ccccc2)CC(=O)Nc2ccc(Br)cc2)cc1OC	none
CCc1ccc(N2CC(C(=O)NCc3ccc(C)cc3)CC2=O)cc1 (stereo not drawn)	none
O=C1NC(=S)S/C1=C/c1ccc(OCc2cccc(C(=O)O)c2)cc1	NS3h inh CB 46
CC(=O)ON=C1c2cc(S(=O)(=O)N(C)C)ccc2-c2ccc(S(=O)(=O)N(C)C)cc21	Cy5 interf NS3h 0.61
CC1=NN(C(=O)c2cccnc2)C(C)(O)C1(C)C (stereo not drawn)	Cy5 interf NS3h 0.65
Cc1ccc(-c2nc3ccccn3c2NC(=O)c2ccc(Cl)cc2)cc1	none
Cc1ccc(C2CC(C(F)(F)F)n3ncc(C(=O)N(Cc4ccccc4)Cc4ccccc4)c3N2)cc1 (stereo not drawn)	none
CCc1cc(=O)oc2cc(C)cc(OC(C)=O)c12	none
CCOc1cc(/C=C2/NC(=S)NC2=O)ccc1OCc1ccc(Cl)cc1	none
CCN(Cc1ccccc1)C(=O)c1cc(C(=O)OC)cc([N+](=O)[O-])c1	Cy5 interf NS3h 0.66
COc1ccc2oc(=O)c(C(=O)Nc3ccc(S(N)(=O)=O)cc3)cc2c1	none

Screening data: PubChem, Milwaukee Institute for Drug Discovery
